{"source": "the antibiotic and cytotoxicity screens of Wong et al. (2023)", "note": "Screen size: about 39,000 compounds; about 3,300 (8.5%) were called active. This is one part of a sample in which actives are shown more often than they occur."}
{"tested_on": "HepG2", "assay": "cytotoxicity call (relative viability < 0.9)", "settings": "10 µM"}
{"smiles": "CCCNC(=O)N(C)C[C@@H]1Oc2cc(-c3ccc(C)cc3)ccc2S(=O)(=O)N([C@H](C)CO)C[C@@H]1C", "cytotoxicity call": "inactive"}
{"smiles": "COc1ccc(NC(=O)Nc2ccc3c(c2)C(=O)N([C@H](C)CO)C[C@H](C)[C@H](CN(C)S(=O)(=O)c2ccc(F)cc2)OCCCC[C@H](C)O3)cc1", "cytotoxicity call": "inactive"}
{"smiles": "C[C@@H]1CN([C@@H](C)CO)C(=O)c2cc(C#Cc3cccnc3)cnc2O[C@H]1CN(C)S(=O)(=O)c1ccccc1F", "cytotoxicity call": "inactive"}
{"smiles": "CC(C)=Cc1ccc(C#N)c(=S)[nH]1", "cytotoxicity call": "inactive"}
{"smiles": "C[C@H]1CN([C@@H](C)CO)C(=O)c2cccc(NS(=O)(=O)c3cn(C)cn3)c2O[C@H]1CN(C)CC1CCCCC1", "cytotoxicity call": "inactive"}
{"smiles": "C[C@@H]1CN([C@H](C)CO)S(=O)(=O)c2ccc(C#Cc3cccnc3)cc2O[C@H]1CN(C)C(=O)Nc1ccc2c(c1)OCO2", "cytotoxicity call": "inactive"}
{"smiles": "CCn1c(=S)ccc2ccccc21", "cytotoxicity call": "inactive"}
{"smiles": "Cc1ccc(S[C@]2(C(=O)O)CC(=O)N(C3Cc4ccccc4C3)[C@@H]2c2ccc(CO)cc2I)cc1", "cytotoxicity call": "inactive"}
{"smiles": "CCOC(=O)CCCCCC(=O)Nc1ccc2c(c1)C(=O)N([C@H](C)CO)C[C@@H](C)[C@@H](CN(C)C(=O)CCC(F)(F)F)OCCCC[C@H](C)O2", "cytotoxicity call": "inactive"}
{"smiles": "C=C(C)C1=NC(C)(C)C[C@H](C)O1", "cytotoxicity call": "inactive"}
{"smiles": "NC(=O)N[C@@H]1CC(=O)N(c2ccccc2)C1", "cytotoxicity call": "inactive"}
{"smiles": "C[C@@H]1CN([C@H](C)CO)C(=O)Cc2cc(NC(=O)CCN3CCOCC3)ccc2O[C@@H]1CN(C)S(=O)(=O)c1ccccc1", "cytotoxicity call": "inactive"}
{"smiles": "COc1ccc(NC(=O)Nc2ccc3c(c2)C(=O)N([C@@H](C)CO)C[C@@H](C)[C@@H](CN(C)Cc2ccc(-c4ccccc4)cc2)O3)cc1", "cytotoxicity call": "active"}
{"smiles": "C[C@@H]1CN([C@H](C)CO)C(=O)c2cccc(NS(=O)(=O)c3cn(C)cn3)c2O[C@@H]1CN(C)C(=O)Nc1ccc2c(c1)OCO2", "cytotoxicity call": "inactive"}
{"smiles": "C[C@H](CO)N1C[C@H](C)[C@@H](CN(C)Cc2ccc(Oc3ccccc3)cc2)Oc2ccc(NC(=O)CCC(F)(F)F)cc2CC1=O", "cytotoxicity call": "active"}
{"smiles": "COc1ccc(CN(C)C[C@@H]2OCCCC[C@@H](C)Oc3ccc(NC(=O)Nc4ccc(F)cc4)cc3C(=O)N([C@@H](C)CO)C[C@H]2C)cc1", "cytotoxicity call": "active"}
{"smiles": "Cc1noc(C)c1S(=O)(=O)Nc1ccc2c(c1)C(=O)N([C@H](C)CO)C[C@H](C)[C@H](CN(C)Cc1ccc3c(c1)OCO3)O2", "cytotoxicity call": "inactive"}
{"smiles": "C[C@H]1CCCCO[C@H](CN(C)Cc2ccc(C(F)(F)F)cc2)[C@@H](C)CN([C@@H](C)CO)C(=O)c2cc(NC(=O)Nc3ccc(F)cc3)ccc2O1", "cytotoxicity call": "active"}
{"smiles": "CC(C)(C)NCCCCOc1ccc(Cl)cc1C(C)(C)C", "cytotoxicity call": "active"}
{"smiles": "C[C@H]1CN([C@@H](C)CO)C(=O)CCCn2cc(nn2)CO[C@@H]1CN(C)S(=O)(=O)c1ccc2ccccc2c1", "cytotoxicity call": "inactive"}
{"smiles": "C[C@@H]1CN([C@H](C)CO)C(=O)c2cc(NS(=O)(=O)c3cn(C)cn3)ccc2O[C@@H]1CN(C)Cc1ccccc1", "cytotoxicity call": "inactive"}
{"smiles": "O=C(CCCCCCC(=O)Nc1ccc([C@H]2C[C@H](c3ccccc3)O[C@H](c3ccc(Oc4ccccc4)cc3)O2)cc1)NO", "cytotoxicity call": "inactive"}
{"smiles": "Cc1noc(C)c1NC(=O)Nc1ccc2c(c1)C(=O)N([C@@H](C)CO)C[C@@H](C)[C@H](CN(C)Cc1ccc(Cl)c(Cl)c1)O2", "cytotoxicity call": "inactive"}
{"smiles": "C[C@H](CO)N1C[C@H](C)[C@H](CN(C)Cc2ccc(Oc3ccccc3)cc2)Oc2ccc(NC(=O)CCCCCC(=O)Nc3ccccc3N)cc2CC1=O", "cytotoxicity call": "inactive"}
{"smiles": "C[C@@H]1CCCCO[C@@H](CN(C)S(=O)(=O)c2ccc(Cl)cc2)[C@H](C)CN([C@@H](C)CO)C(=O)c2cc(NC(=O)Nc3ccc(C(F)(F)F)cc3)ccc2O1", "cytotoxicity call": "inactive"}
{"smiles": "CC(=O)Oc1cc(OC(C)=O)c2c(c1)O[C@H](c1ccc(OC(C)=O)c(OC(C)=O)c1)[C@H](OC(C)=O)C2", "cytotoxicity call": "inactive"}
{"smiles": "COc1ccc(CN(C)C[C@H]2Oc3ccc(NC(=O)Nc4cccc5ccccc45)cc3CC(=O)N([C@@H](C)CO)C[C@H]2C)cc1", "cytotoxicity call": "active"}
{"smiles": "C[C@H]1CN([C@@H](C)CO)C(=O)c2cc(NC(=O)CCC(F)(F)F)ccc2O[C@@H]1CN(C)Cc1ccc(Oc2ccccc2)cc1", "cytotoxicity call": "inactive"}
{"smiles": "CC#CCn1c(N2CCC[C@@H](N)C2)nc2c1c(=O)n(Cc1nc(C)c3ccccc3n1)c(=O)n2C", "cytotoxicity call": "active"}
{"smiles": "C[C@@H]1CCCCO[C@H](CN(C)Cc2ccncc2)[C@H](C)CN([C@@H](C)CO)C(=O)c2cc(NC(=O)Nc3ccc(C(F)(F)F)cc3)ccc2O1", "cytotoxicity call": "active"}
{"smiles": "COc1cccc(NC(=O)N(C)C[C@H]2Oc3ncc(C#Cc4ccncc4)cc3C(=O)N([C@H](C)CO)C[C@H]2C)c1", "cytotoxicity call": "active"}
{"smiles": "C[C@H]1CCCCO[C@H](CN(C)Cc2ccc(C(F)(F)F)cc2)[C@@H](C)CN([C@@H](C)CO)C(=O)c2cc(NS(=O)(=O)c3ccccc3)ccc2O1", "cytotoxicity call": "inactive"}
{"smiles": "C[C@H](CO)N1C[C@H](C)[C@H](CN(C)Cc2ccc(Cl)c(Cl)c2)OCCCC[C@H](C)Oc2ccc(NC(=O)C3CCCCC3)cc2C1=O", "cytotoxicity call": "inactive"}
{"smiles": "C[C@H](CO)N1C[C@H](C)[C@@H](CN(C)S(=O)(=O)c2ccccc2F)Oc2ncc(C#Cc3ccncc3)cc2C1=O", "cytotoxicity call": "inactive"}
{"smiles": "Cc1cccc(CO)n1", "cytotoxicity call": "inactive"}
{"smiles": "C[C@H]1CN([C@@H](C)CO)C(=O)Cc2cc(NC(=O)Nc3ccc(C(F)(F)F)cc3)ccc2O[C@H]1CN(C)Cc1ccccc1", "cytotoxicity call": "active"}
{"smiles": "O=C(CCCN1CCC(O)(c2ccc(Cl)cc2)CC1)c1ccc(F)cc1", "cytotoxicity call": "active"}
{"smiles": "O=C1c2c(O)cc(CO)cc2C(OC2OC(CO)C(O)C(O)C2O)c2cccc(OC3OC(CO)C(O)C(O)C3O)c21", "note": "(centres undefined) [CASANTHRANOL [cascaroside A shown] ]", "cytotoxicity call": "inactive"}
{"smiles": "CN1C(=O)c2cc(NC(=O)C3CCC3)ccc2OC[C@H]2O[C@H](CC(=O)NCCc3ccncc3)CC[C@@H]21", "cytotoxicity call": "inactive"}
{"smiles": "O=C(C[C@@H]1CC[C@H](NS(=O)(=O)c2ccccc2)[C@H](CO)O1)NCc1ccncn1", "cytotoxicity call": "inactive"}
{"smiles": "C[C@@H]1CCCCO[C@@H](CN(C)S(=O)(=O)c2ccc(F)cc2)[C@@H](C)CN([C@@H](C)CO)C(=O)c2cc(NC(=O)Nc3ccc(F)cc3)ccc2O1", "cytotoxicity call": "active"}
{"smiles": "C[C@@H]1CN([C@H](C)CO)C(=O)c2cccc(NC(=O)c3ccncc3)c2O[C@H]1CN(C)Cc1ccc2c(c1)OCO2", "cytotoxicity call": "inactive"}
{"smiles": "CC[C@@H](C)SSc1ncc[nH]1", "cytotoxicity call": "inactive"}
{"smiles": "COc1ccccc1C#Cc1ccc2c(c1)O[C@@H](CN(C)Cc1cncnc1)[C@@H](C)CN([C@@H](C)CO)S2(=O)=O", "cytotoxicity call": "inactive"}
{"smiles": "COc1ccc(CN(C)C[C@H]2Oc3ccc(NC(=O)CCCCCC(=O)Nc4ccccc4N)cc3C(=O)N([C@H](C)CO)C[C@H]2C)cc1", "cytotoxicity call": "inactive"}
{"smiles": "Cc1noc(C)c1NC(=O)N(C)C[C@@H]1OCCCC[C@H](C)Oc2ccc(NS(=O)(=O)c3ccccc3)cc2C(=O)N([C@H](C)CO)C[C@@H]1C", "cytotoxicity call": "inactive"}
{"smiles": "CC(C)NC(=O)Nc1ccc2c(c1)CC(=O)N([C@H](C)CO)C[C@H](C)[C@H](CN(C)S(=O)(=O)c1ccccc1)O2", "cytotoxicity call": "inactive"}
{"smiles": "COc1cc(OC)c(S(=O)(=O)N(C)Cc2ccccc2)cc1S(=O)(=O)N(C)Cc1ccccc1", "cytotoxicity call": "inactive"}
{"smiles": "C[C@@H]1CCCCO[C@@H](CN(C)Cc2ccncc2)[C@@H](C)CN([C@@H](C)CO)C(=O)c2cc(NC(=O)Cc3ccccc3)ccc2O1", "cytotoxicity call": "inactive"}
{"smiles": "Cc1noc(C)c1S(=O)(=O)Nc1ccc2c(c1)C(=O)N([C@@H](C)CO)C[C@H](C)[C@H](CN(C)C(=O)Nc1ccc(F)cc1)OCCCC[C@H](C)O2", "cytotoxicity call": "inactive"}
{"smiles": "C[C@H](CO)N1C[C@H](C)[C@@H](CN(C)C(=O)Nc2ccc3c(c2)OCO3)Oc2cc(C#Cc3cccnc3)ccc2S1(=O)=O", "cytotoxicity call": "inactive"}
{"smiles": "CO[C@@H]1[C@@H](O[C@@H]2O[C@H](C)[C@@H](O[C@H]3C[C@@](C)(O)[C@@H](O)[C@H](C)O3)[C@H](N(C)C)[C@H]2O)[C@@H](CC=O)C[C@@H](C)[C@@H](O[C@H]2CC[C@H](N(C)C)[C@@H](C)O2)/C=C/C=C/CC(C)OC(=O)C[C@H]1OC(C)=O", "note": "(some centres undefined)", "cytotoxicity call": "inactive"}
{"smiles": "COc1ccc(CN(C)C[C@@H]2OCCCC[C@@H](C)Oc3ccc(NC(=O)Nc4ccc(F)cc4)cc3C(=O)N([C@H](C)CO)C[C@@H]2C)cc1", "cytotoxicity call": "inactive"}
{"smiles": "C[C@@H]1CN([C@@H](C)CO)C(=O)c2cc(NC(=O)Nc3cccc4ccccc34)ccc2O[C@@H](C)CCCCO[C@H]1CN(C)C(=O)Nc1cccc2ccccc12", "cytotoxicity call": "inactive"}
{"smiles": "COc1ccc(cc1)CN1C[C@]2(CN(C2)S(=O)(=O)c2cn(cn2)C)c2c([nH]c3cc(ccc23)OC)[C@H]1CO", "cytotoxicity call": "inactive"}
{"smiles": "C=CCC[C@@H](Cc1ccc(F)cc1)C(=O)O[C@@H](CNC(=O)[C@@H](CC=C)CC(=O)N(CCO)Cc1ccccc1)c1ccccc1", "cytotoxicity call": "active"}
{"smiles": "C[C@H]1CN([C@@H](C)CO)C(=O)c2cccc(NC(=O)c3nc4ccccc4s3)c2O[C@@H]1CN(C)CC1CCCCC1", "cytotoxicity call": "inactive"}
{"smiles": "C[C@H](CO)N1C[C@H](C)[C@H](CN(C)CC2CC2)Oc2c(NS(=O)(=O)c3cccs3)cccc2C1=O", "cytotoxicity call": "inactive"}
{"smiles": "C[C@@H]1CN([C@H](C)CO)C(=O)c2cccc(NC(=O)c3cnccn3)c2O[C@H]1CN(C)C(=O)Nc1ccc2c(c1)OCO2", "cytotoxicity call": "inactive"}
{"smiles": "COc1cc2c(cc1OC)[C@@]13ON=C(c4ccc(OCCOC(=O)NCCCCCC(=O)NO)cc4)[C@@H]1CCN3CC2", "cytotoxicity call": "inactive"}
{"smiles": "C[C@@H]1CN([C@H](C)CO)C(=O)CCCn2cc(nn2)CO[C@H]1CN(C)S(=O)(=O)c1ccc2c(c1)OCCCO2", "cytotoxicity call": "inactive"}
{"smiles": "C[C@@H]1CN([C@H](C)CO)C(=O)c2cc(NC(=O)CCC(F)(F)F)ccc2O[C@@H](C)CCCCO[C@H]1CN(C)Cc1ccc(C(=O)O)cc1", "cytotoxicity call": "inactive"}
{"smiles": "C[C@H](CO)N1C[C@H](C)[C@H](CN(C)S(=O)(=O)c2ccccc2)Oc2ncc(C#Cc3ccccc3)cc2C1=O", "cytotoxicity call": "inactive"}
{"smiles": "C[C@@H]1CCCCO[C@H](CN(C)S(=O)(=O)c2ccc(Cl)cc2)[C@H](C)CN([C@H](C)CO)C(=O)c2cc(NC(=O)NC3CCCCC3)ccc2O1", "cytotoxicity call": "active"}
{"smiles": "C[C@@H]1CN([C@@H](C)CO)C(=O)c2cccc(NC(=O)c3cnccn3)c2O[C@H]1CN(C)C(=O)Nc1ccc2c(c1)OCO2", "cytotoxicity call": "inactive"}
{"smiles": "N[C@H](C(=O)O)c1ccc(C(=O)O)c(O)c1", "cytotoxicity call": "inactive"}
